# Source: PubChem BioAssay AID651635 (National Center for Advancing Translational Sciences (NCATS), 2012)
# Screen size: about 400,000 compounds; about 1,900 (0.47%) were called active. Another 14% or so got no clear call; they are omitted. Calls come from the whole dose curve; as a rule, active = well fitted cell-killing curve with a large enough effect; inconclusive = small, poorly fitted or top-dose-only effect, or effect the other way; inactive = no such curve, though single readings can be large or run the other way. The entries come from a sample that favours actives as a whole. Where a call stands in place of a potency, no number is given.
# Test: Viability Counterscreen for Primary qHTS for Inhibitors of ATXN expression; note: nearly all actives have a fitted effect of over 40% in size
# Conditions: S2 cells (HEK-293 line with an ATXN2-luciferase reporter) viability, CellTiter-Fluor protease fluorescence, 24 h; series mostly up to 56.7 µM
# Description: Spinocerebellar ataxia type 2 (SCA2) is a multisystem neurodegenerative disease caused by a dominantly-acting mutation leading to expansion of a polyQ domain in the ataxin-2 protein (ATXN2). SCA2 patients develop progressive ataxia and later lose function in other neuronal systems. Prominent parkinsonian signs develop in some patients. Similar to many neurodegenerative disorders, no symptomatic or disease-modifying treatments are known.
# The primary objective of the proposed research is to identify compounds inhibiting ATXN2 expression and to test them for efficacy in SCA2 mouse models. To this end, we have developed a cell-based assay paired with an in vivo mouse model using identical luciferase expression constructs. This approach takes advantage of an ATXN2-luciferase transgene, with the luciferase gene flanked by the upstream and downstream portions of the ATXN2 gene. This primary assay was tested against the NIH Molecular Libraries Small Molecule Repository (MLSMR).
# NIH Chemical Genomics Center [NCGC]
# NIH Molecular Libraries Probe Centers Network [MLPCN]
# Assay Submitter (PI): Daniel Scoles, University of Utah
# PROTOCOL TABLE (as described by Inglese J, Shamu CE and Guy RK. 2007)
# SEQUENCE No. (e.g., 1, 2, 3, etc.); […] (e.g., Cells, Incubation, Reagent, etc.); VALUE; DESCRIPTION.
# 1; Cells; 4 uL; white, solid bottom, 1536-well Greiner assay plate.
# 2; Incubation; 2 hr; 37 degree C in 5% humidified CO2.
# 3; Compounds; 23 nL; Kalypsis pintool (Wako USA) equipped with a 1536-well pin head.
# 4; Incubation; 24 hr; 37 degree C in 5% humidified CO2.
# 5; Reagent; 1 uL; Gly-Phe-7-Amino-4-trifluoromethylcoumarin.
# 6; Incubation; 30 min; 37 degree C in 5% humidified CO2.
# 7; Detection; Fluorescence; ViewLux plate reader (PerkinElmer).
# 8; Reagent; 3 uL; SteadyGlo luciferase solution (Promega).
# 9; Incubation; 5 min; room temperature.
# 10; Detection; Luminescence; ViewLux plate reader (PerkinElmer).
# NOTES (numbers refer to Sequence numbers above)
# 1. S2 cells expressing ATXN2-luciferase reporter were suspended in phenol-red free DMEM and dispensed in assay plates using a Multidrop Combi dispenser (Thermo Fisher Scientific).
# 2. Assay plates were incubated. Evaporation was prevented by covering assay plates with metal lids containing holes to allow gas diffusion.
# 3. […] Vehicle-only plates, with DMSO being pin-transferred to columns 5-48, were inserted uniformly at the beginning and the end of each library to monitor and record any shifts in assay performance.
# 5. 125 uM Gly-Phe-7-Amino-4-trifluoromethylcoumarin (MP Biomedicals) working concentration was used at a final concentration of 25 uM.
# 7. To assess cell viability; the assay plates were read using the ViewLux high-throughput CCD imager (PerkinElmer), wherein single end-point fluorescence measurement was acquired (excitation 405/10; emission 540/25 nm).
# 8. Detection reagent SteadyGlo Luciferase (Promega) was added to the assay plate.
# 10. Luminescence is then measured on the ViewLux imager equipped with a clear emission filter using a 2 sec exposure. All screening operations were performed on a fully integrated robotic system (Kalypsys) containing one RX-130 and two RX-90 anthropomorphic robotic arms (Staubli).
# Inglese J, Shamu CE and Guy RK, Reporting data from high throughput screening of small molecule libraries, Nature Chemical Biology, 2007, 3(8): 438-441. doi.org/10.1038/nchembio0807-438.
# Potency is the fitted concentration of half-maximal effect.
row,Structure (SMILES),Potency
1,O=C(/C=C/c1ccc(Cl)cc1)Nc1ccc(Br)cn1,inactive
2,CCOC(=O)/C(=C\c1ccc([N+](=O)[O-])cc1)C(=O)c1cc(C(C)=O)c(Nc2ccccc2)s1,31.6 µM (active)
3,CCOc1ccc(NS(=O)(=O)c2ccc(N)cc2)nn1,inactive
4,CO[C@H]1[C@H](NC(=O)C(C)C)c2ccccc2C12CCN(Cc1cnc(N(C)C)s1)CC2,inactive
5,CC1=Nn2c(nnc2-c2ccccc2)SC1,inactive
6,S=C(NCCCc1ccccc1)Nc1ccc(Br)cc1,inactive
7,COc1ccccc1-c1ccnc(-n2ncc(C(=O)NCCCN3CCOCC3)c2C)n1,inactive
8,Cc1ccc(CN2CC(N3CCC(Cc4ccccc4)CC3)CS2(=O)=O)cc1 (stereo not given),inactive
9,NC(=O)CSc1oc(-c2cccs2)nc1S(=O)(=O)c1ccccc1,inactive
10,O=C(Nc1ccccc1Cl)/C(Cl)=C(\Cl)S(=O)c1ccccc1 (stereo not given),3.55 µM (active)
11,CC(C)NC(=O)N1Cc2cc(C(=O)NCC(F)(F)F)nc(-c3cccc(-c4cc5ccccc5o4)c3)c2[C@@H]1CCO,inactive
12,Cc1nc2ccccc2nc(C)c1=NOCc1ccc(Cl)cc1Cl,inactive
13,O=C(CN1C(=O)COc2ccc(S(=O)(=O)N3CCCCCC3)cc21)N1CCN(c2cccc(C(F)(F)F)c2)CC1,inactive
14,CC(C)C(=O)NC(C)c1nnc2n1CCN(Cc1cccc3ncccc13)CC2 (stereo not given),inactive
15,COCC(=O)Nc1cc(C(=O)N2CCCC(c3ccccc3)CC2)c2c(c1)nc(-c1ccncc1)n2C (stereo not given),inactive
16,O=C1NC(=O)C2C1C(c1ccc([N+](=O)[O-])cc1)=NN2Cc1ccccc1 (stereo not given),inactive
17,COc1ccc(CCNC(=O)c2ccc(-n3c(C)cc4c3CCCC4)cc2)cc1OC,inactive
18,CCOC(=O)c1scc(-c2ccccc2)c1S(=O)(=O)Nc1ccccc1F,inactive
19,CN(C)CCNC(=O)c1cccc(-c2cnc3c(NC=O)cc(-c4cccc(C(F)(F)F)c4)cn23)c1,inactive
20,O=C(CSCc1ccccc1)Nc1ccccc1,inactive

row,Structure (SMILES),Potency
1,COc1ccccc1C1CN(CCNC(=O)C2=CCCC2)Cc2ccccc2O1 (stereo not given),inactive
2,CO[C@H]1[C@@H](O)[C@H](N)[C@@H](O[C@H]2O[C@H]([C@H](C)N)CC[C@H]2N)[C@H](O)[C@@H]1N(C)C(=O)CN,inactive
3,O=C(COC(=O)CCc1c[nH]c(=O)[nH]1)Nc1ccccc1Cl,inactive
4,CCOC(=O)c1c(-c2ccc(-c3ccccc3)cc2)csc1NC(=O)CCC(=O)O,inactive
5,CCC1(C2CCN(C(=O)c3cccc(F)c3F)CC2)NC(=O)N(CCc2scnc2C)C1=O (stereo not given),inactive
6,C=CCC[C@H](Cc1ccc(F)cc1)C(=O)OC[C@@H](NC(=O)[C@@H](CC=C)CC(=O)N[C@H](CO)Cc1ccccc1)C(C)(C)C,31.6 µM (active)
7,CCOC(=O)[C@H](CCc1ccccc1)N[C@@H](C)C(=O)N1CC2(C[C@H]1C(=O)O)SCCS2,inactive
8,Cc1cccc(N2CCN(c3ccc(NC(=O)/C=C\C(=O)O)cc3)CC2)c1,inactive
9,Cc1ccc(-c2cnc(C(O)c3cc(Cl)cc(Cl)c3)[nH]2)cc1 (stereo not given),inactive
10,O=C(C(=O)N1CCOc2ccc(CN3CCN(Cc4ccccn4)CC3)cc2C1)c1ccccc1,inactive
11,O=C(Nc1cccc2cccnc12)c1ccc2sc([C@H]3C[C@H](O)[C@@H](CO)O3)nc2c1,inactive
12,NC(Cc1ccccc1)c1csc(Nc2cc(Oc3ccccc3)ncn2)n1 (stereo not given),31.6 µM (active)
13,O=C(NCCc1ccccc1)c1cccc(NC(=O)c2ccccc2)c1,inactive
14,CN1CCN(c2ccc(NC(=O)c3cc(Cl)c4c(c3)OCCO4)cc2)CC1,inactive
15,CC(C)(C)C(=O)c1c(N)[nH]c(C(=O)c2ccccc2)c1-c1ccc(F)cc1,inactive
16,CCCS(=O)(=O)c1ncc(Cl)c(C(=O)Nc2scc(-c3ccccc3)c2C(=O)OCC)n1,15.8 µM (active)
17,COc1ccc(C2(Nc3cccc(F)c3)C(=O)c3ccccc3C2=O)cc1,inactive
18,O=C1CC(c2ccccc2)=NN1c1ccc([N+](=O)[O-])cc1,21.2 µM (active)
19,C/C(=N\NC(=O)c1ccccc1F)c1ccccn1,7.94 µM (active)
20,O=C(NC(c1ccc(Cl)cc1)c1cnccn1)C1CCN(Cc2ccc(Cl)cc2)CC1 (stereo not given),inactive

row,Structure (SMILES),Potency
1,Cn1nc(-c2ccccc2)c2cc([N+](=O)[O-])ccc21,inactive
2,NC(=O)CSC1=Nc2ccccc2C2=NC(CCC(=O)NCc3ccc(F)cc3)C(=O)N12 (stereo not given),inactive
3,COc1ccc(C(NC(=O)C2CCN(CCCc3ccccc3)CC2)c2cccs2)cc1 (stereo not given),inactive
4,Cc1ccc(CNC(=O)CSC2=Nc3ccccc3C3=NC(C)C(=O)N23)cc1 (stereo not given),inactive
5,COC(=O)c1c(OCc2ccc(F)cc2)cc(=O)n2c1CCN(Cc1ccc3cccnc3c1)CC2,inactive
6,COc1ccc(CCNc2ncnc3sc(C(=O)N4CCCC4)c(C)c23)cc1OC,inactive
7,Cc1ccc(C)c(C(O)c2ncc(-c3cccc4ccccc34)[nH]2)c1 (stereo not given),inactive
8,NC(=O)C1(Nc2ccccc2Cl)CCCC1,inactive
9,CCCCOc1ccc(CN2C(=O)C(=O)c3cc(Br)cc(C)c32)cc1OC,25.1 µM (active)
10,Cc1ccc(-c2ccc(C(=O)N3CCc4nnc(CNC(=O)c5ccccc5)n4CC3)cc2)cc1,inactive
11,NC(N)=N/N=C/c1ccc(OCc2ccc(Cl)cc2Cl)cc1,35.5 µM (active)
12,C#Cc1cc(N2CCN(C(=O)c3ccoc3)CC2)n2nc(-c3cccc(Cl)c3)cc2n1,15.8 µM (active)
13,COc1ccccc1-c1nnc2n1N=C(c1ccc(OC(F)F)c(OCC3CC3)c1)CS2,inactive
14,Cc1ccccc1-c1csc(C(O)c2cccc(Cl)c2)n1 (stereo not given),inactive
15,C[C@H]1C[C@H]2[C@@H]3CCC4=CC(=O)C=C[C@]4(C)[C@@H]3C(=O)C[C@]2(C)[C@@]1(O)C(=O)CO,inactive
16,C/C(=N\NC(=O)Cc1ccc(Cl)cc1)c1ccccn1,5.62 µM (active)
17,COc1ccc(C[C@H](N)C(=O)N[C@@H]2[C@H](O)[C@H](n3cnc4c(N(C)C)ncnc43)O[C@@H]2CO)cc1,2 µM (active)
18,COc1ccc(Cl)cc1N(CC(=O)N/N=C/c1ccc(OCC(N)=O)cc1)S(C)(=O)=O,inactive
19,Cc1cc(C)c2oc(C(=O)Nc3ccc(S(=O)(=O)N4CCCCCC4)cc3)cc(=O)c2c1,inactive
20,Cc1ccc(S(=O)(=O)c2nc(-c3cccs3)oc2NCc2cccnc2)cc1,inactive
